Screens: PubChem, several laboratories
An excerpt weighted towards active compounds, which were near 1.8% of everything screened.
NPR1 activator – GC-A (human) enzyme activation; actives 0.14% (n = 370,000); P16066; HEK293 GC-A cells, cGMP TR-FRET, EC30 ANP; 0% at EC30 ANP, 100% saturating ANP; activation, % at 10 µM; in the data active = activation above about 40%
MsrA act – bovine methionine sulfoxide reductase A activation | purified bovine MsrA, absorbance read-out | activation, % at 10.6 µM | actives 0.3% (n = 360,000); in the data active = activation above about 7.5%;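 also: 0% = vehicle and 100% = reference activator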
GC-B act – GC-B (human) receptor activation; P20594; HEK293-GC-B cells, CNP EC30, cGMP TR-FRET; 0% at EC30 CNP, 100% saturating CNP; activation, % at 10 µM; actives 0.11% (n = 370,000); AID 1920062;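 active = activation at 10 µM reaching about 35% in either raw or pattern-adjusted values, limit read from the data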
MsrA inhibitor – inhibits bovine methionine sulfoxide reductase A | purified bovine MsrA, absorbance read-out | inhibition, % at 15.5 µM | actives 0.75% (n = 360,000) | AID 651718; in the data active = inhibition above about 4.5%;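 also: 0% = vehicle wells with enzyme and 100% = reference inhibitor wells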
m5-HT2A agonist – activates the mouse 5-HT2A serotonin receptor. CHO-K1 mHTR2A beta-arrestin complementation, luminescence; percent of 30 µM serotonin response. actives 0.66% (n = 360,000). P35363. activation, % at 7.6 µM;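 active = activation above a run cutoff, the mean activation of all tested compounds plus 3 SD, cut at about 14% in these data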;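 also: 0% = plate median of compound wells and 100% = 30 µM serotonin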
* hit, by the source's call.

Screening O=C(N[C@H]1CCCCNC1=O)c1cc(COc2ccc(F)cc2F)on1 returned NPR1 activator 66*, MsrA act -3, GC-B act 6, MsrA inhibitor -1 and m5-HT2A agonist -4.
`CN1/C(=C\C=C(C#N)C#N)C(C)(C)c2ccccc21` gave NPR1 activator -3, MsrA act -16, GC-B act 8, MsrA inhibitor 0 and m5-HT2A agonist 4.
`CC(/C=N/NC(=O)CN1CCN(Cc2ccc(Cl)cc2)CC1)=C\c1ccco1` gave NPR1 activator 1, MsrA act -9, GC-B act -5, MsrA inhibitor 3 and m5-HT2A agonist 2.
For CCOC(=O)c1nnn(-c2nonc2N)c1CSc1ccccn1 the results were NPR1 activator -4, MsrA act 8.0*, GC-B act 3, MsrA inhibitor -1 and m5-HT2A agonist 0.
For O=C(CSc1nnc(COc2ccc(Cl)cc2)n1Cc1ccco1)Nc1ccc(OCc2ccccc2)cc1 the results were NPR1 activator -1 and GC-B act 8.
Screening C=CCc1cccc2cc(C(=O)Nc3ccccc3C(=O)O)c(=O)oc12 returned NPR1 activator -3, MsrA act -3, GC-B act -3, MsrA inhibitor 4.9* and m5-HT2A agonist 13.
O=C(CN(CCc1ccccc1)S(=O)(=O)c1ccccc1)N1CCOCC1 was read as NPR1 activator 2 and GC-B act 4.
For O=C(Cn1ncc(Cl)c(Cl)c1=O)c1ccc(Cl)cc1 the results were NPR1 activator 70*, MsrA act -1, GC-B act 22, MsrA inhibitor 1 and m5-HT2A agonist -3.
NC(=O)C1(Nc2ccc(-c3ccc(Cl)cc3)cc2)CCCC1 was read as NPR1 activator 58*, MsrA act -1, GC-B act -9, MsrA inhibitor 0 and m5-HT2A agonist -8.
For Nc1[nH]c(C(=O)c2ccccc2)c(-c2ccc(Br)cc2)c1C(=O)NCCCN1CCOCC1 the results were NPR1 activator -1 and GC-B act -3.
`CCC(C)[C@H](NC(=O)C1COC(O)([C@H](Cc2ccccc2)NC(=O)[C@@H](NC(=O)OCc2ccccc2)C(C)C)CN1C)C(=O)N[C@H](C(=O)OC)C(C)C` (stereo not given in full) gave NPR1 activator 1 and GC-B act -3.
Cc1ccc2nc(NC(=O)C3CCCN(S(=O)(=O)c4cccnc4)C3)sc2c1 (stereo not given) was read as NPR1 activator 48*, MsrA act -2, GC-B act -8, MsrA inhibitor 0 and m5-HT2A agonist -3.
`O=C(NCCN1C(=O)S/C(=C\c2ccc(OC(F)F)cc2)C1=O)C1=COCCO1` gave MsrA act -5 and m5-HT2A agonist -1.
Screening Cc1csc(NC(=O)c2ccc(COc3ccc(Cl)c(Cl)c3)o2)n1 returned NPR1 activator 24 and GC-B act -2.
Cc1cccc(N2CCN(S(=O)(=O)c3ccc4c(c3)CCN4C(=O)CCC(=O)O)CC2)c1C was read as NPR1 activator -5, MsrA act -3, GC-B act -4, MsrA inhibitor -1 and m5-HT2A agonist 18*.
For COc1cccc(O[C@H]2C=C[C@@H](c3ccccc3)O[C@@H]2CO)c1 the results were NPR1 activator -3 and GC-B act 0.
O=C(O)c1cccc2cccc(-c3c4ccc(=O)c(O)c-4oc4c(O)c(O)ccc34)c12 was read as NPR1 activator -28, MsrA act -8, GC-B act 48*, MsrA inhibitor 2 and m5-HT2A agonist 7.
For COCCCNC(=O)Cn1nc(Cc2ccncc2)c2ccccc2c1=O the results were NPR1 activator 4 and GC-B act 2.
`Cc1cc2nc(C)n(CCCNC(=O)Nc3ccc(C#N)cc3)c2cc1C` gave NPR1 activator -3, MsrA act 0, GC-B act -9, MsrA inhibitor 0 and m5-HT2A agonist 44*.
`O=C(Nc1ccc(O)cc1)c1cc2ccccc2c(=O)s1` gave NPR1 activator -5, MsrA act 1, GC-B act -5, MsrA inhibitor 4.7* and m5-HT2A agonist -4.
Cc1ccc(NC(=O)/C(=C\c2ccc3c(c2)OCO3)NC(=O)c2ccco2)cc1 was read as NPR1 activator -2, MsrA act -7, GC-B act 1, MsrA inhibitor 4.5* and m5-HT2A agonist 3.
COc1ccc(Nc2c(-c3cc4ccccc4o3)nc3nc(C)cc(C)n23)cc1 was read as NPR1 activator 33, MsrA act -3, GC-B act 22, MsrA inhibitor 1 and m5-HT2A agonist -1.
CCCCNc1c(-c2ccc(SC(C)CC)c(OC)c2)nc2ccc(C)cn12 (stereo not given) was read as NPR1 activator 23, MsrA act -1, GC-B act -4, MsrA inhibitor 3 and m5-HT2A agonist -4.
For O=C(c1cccc(F)c1)N(Cc1ccccn1)CC1CCCO1 (stereo not given) the results were NPR1 activator -3 and GC-B act -4.
COc1ccc(-c2noc(C3CCCN(C(=O)Nc4ccc5c(c4)OCO5)C3)n2)cc1 (stereo not given) was read as NPR1 activator -6 and GC-B act -10.
For COC(=O)COc1ccc2cc(-c3ccccc3)c(=O)oc2c1 the results were NPR1 activator 43*, MsrA act -4, GC-B act 11, MsrA inhibitor 3 and m5-HT2A agonist 2.
`O=C(CNc1cccc(C(F)(F)F)c1)N/N=C/c1cn(-c2ccccc2)nc1-c1ccccc1` gave NPR1 activator 3, MsrA act -8, GC-B act -1, MsrA inhibitor 4.6* and m5-HT2A agonist 0.
For COc1ccc(S(=O)(=O)N2CCCCCC2)cc1NC(=O)CN(C)Cc1ccc2c(c1)OCO2 the results were NPR1 activator 41*, MsrA act -10, GC-B act 61*, MsrA inhibitor 0 and m5-HT2A agonist -12.
COc1ccc(C(=O)/C(C#N)=N/Nc2ccccc2[N+](=O)[O-])cc1 was read as NPR1 activator -5, MsrA act -1, GC-B act -1, MsrA inhibitor 3 and m5-HT2A agonist 1.
`COC(=O)[C@]12C[C@H](CC(=O)NCCc3ccccc3OC)C(=O)N(Cc3ccc4c(c3)OCO4)C1=C[C@H](C(C)(C)C)O[C@@H]2C` gave NPR1 activator -2, GC-B act -6 and MsrA inhibitor 1.
Cc1csc(NC(=O)c2ccc(COc3cccc(Cl)c3)o2)n1 was read as NPR1 activator 40 and GC-B act 41*.
`Cc1onc(-c2ccccc2Cl)c1C(=O)N1C=CC(C(F)(F)Cl)=NCC1` gave NPR1 activator 9, MsrA act -2, GC-B act -3, MsrA inhibitor 3 and m5-HT2A agonist 24*.
O=C(c1cnn2c(C(F)(F)F)cc(-c3cccs3)nc12)N1CCN(Cc2ccccc2)CC1 was read as NPR1 activator 51*, MsrA act 0, GC-B act 46*, MsrA inhibitor 1 and m5-HT2A agonist 12.
`CN1C(=O)NC(c2ccc(O)cc2)C(C(=O)c2cccs2)C1(O)C(F)(F)F` (stereo not given) gave NPR1 activator 3, MsrA act -11, GC-B act -3, MsrA inhibitor 4.5* and m5-HT2A agonist 1.
